Nine molecules from PubChem BioAssay (Tox21) can be followed below.

The structures appear in SMILES notation. Several values for one entry are separate records, joined by “and”; a condition that tells them apart may be missing. Equal values may be shown once. Records with an inconclusive call do not appear. Some structures have more than one record in an assay (separate samples or runs), and their calls can disagree. Activity calls are given as the source filed them. Unless noted, calls follow the shape of the dose curve; as a rule, active = well fitted curve in the direction sought with a large enough effect in the repeat runs; inconclusive = weak or mixed curves; inactive = no such curve, though single readings can be large; an effect the other way counts as inactive or inconclusive.

The nature of test [1]: qHTS assay to identify small molecule agonists of the vitamin D receptor (VDR) signaling pathway - cell viability counter screen (AID 743224). Also: series mostly up to about 63 µM; nearly all actives have a fitted effect of over 50% in size. The essentials: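 VDR-bla cells, 4 h after plating, exposed to compounds for 16 h at 37C; viability then read in the same wells as CellTiter-Glo luminescence after 30 min at room temperature, following the bla FRET read.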
A short description of test [2]: qHTS assay to identify small molecule antagonists of the vitamin D receptor (VDR) signaling pathway - cell viability counter screen (AID 743225). Also: nearly all actives have a fitted effect of over 50% in size. Summed up:
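Same-well multiplex: following 16 h treatment of HEK 293T cells carrying a UAS-driven beta-lactamase reporter with compound and agonist (3 nM final), and a 2 h FRET substrate step, CellTiter-Glo was added and luminescence read after 30 min.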

Test [3] in a line: qHTS assay to identify small molecule agonists of the NFkB signaling pathway (AID 1159509; active = well fitted curve in the direction sought with a large enough effect in the signal ratio in the repeat runs, not every such curve was filed as active; the % refers to the signal ratio; also: series mostly up to about 61 µM). The essentials: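 ME-180 NFkB-bla, 2,000 cells/well, overnight plating; cpd pinned in DMSO, 5 h 37 C; B/G FRET substrate 1.5 h RT; ex 405, em 460/530 nm.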
A short description of test [4]: qHTS assay to identify small molecule agonists of the NFkB signaling pathway - cell viability counter screen (AID 1159515; calls by dose curve; also: series mostly up to about 61 µM; nearly all actives have a fitted effect of over 55% in size). The essentials:
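NFkB-bla ME-180 cells, 2,000/well, plated overnight at 37 C; compound added for 5 hr at 37 C. Viability read in the same wells as the bla reporter, by CellTiter-Glo luminescence after 30 min at room temperature.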

Test [5] is described as follows: qHTS assay to identify small molecule agonists of the endoplasmic reticulum stress response signaling pathway (AID 1159516; active = well fitted activation curve with a large enough effect in the signal ratio in the repeat runs, not every such curve was filed as active; the % refers to the signal ratio). The essentials: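 CellSensor ESRE-bla HeLa cells, 1,500 per well, plated overnight, then exposed to compounds for 5 hr at 37 C. Beta-lactamase reporter read with LiveBLAzer B/G FRET substrate after 2 hr at room temperature, 405 nm excitation, 460 and 530 nm emission.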

The nature of test [6]: qHTS assay to identify small molecule agonists of the endoplasmic reticulum stress response signaling pathway - cell viability counter screen (AID 1159517; calls by dose curve;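 also: HeLa cells carrying an ER stress response element beta-lactamase reporter; series mostly up to about 61 µM; nearly all actives have a fitted effect of over 50% in size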). The essentials:
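ESRE-bla HeLa cells, 1,500 per well, seeded overnight then treated with compounds for 5 hr at 37 C. After the beta-lactamase read, viability in the same wells is measured by CellTiter-Glo luminescence after 30 min at room temperature.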

Test [7] is described as follows: qHTS assay to identify small molecule antagonists of the retinoid-related orphan receptor gamma (ROR-gamma) signaling pathway - cell viability counter screen (AID 1159520). Also: nearly all actives have a fitted effect of over 50% in size. The essentials:
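Tet-on ROR gamma CHO cells were given compounds for 2 hr, then doxycycline hyclate at 1 uM final, and incubated 16 hr at 37 C. Viability was measured as ATP content by CellTiter-Glo luminescence.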

The target in test [8] is Nuclear receptor ROR-gamma (Homo sapiens) (UniProt P51449). Nature of the test: qHTS assay to identify small molecule antagonists of the retinoid-related orphan receptor gamma (ROR-gamma) signaling pathway (AID 1159521). The essentials:
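Inducible-expression reporter assay: doxycycline (1 uM final) switched on RORγ in CHO cells bearing a ROR response element-luciferase construct, with test compounds present from 2 h beforehand. Decreased luminescence after 16 h defined antagonist activity.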

A short description of test [9]: qHTS assay to identify small molecule agonists of the AP-1 signaling pathway - cell viability counter screen (AID 1159525; calls by dose curve; also: nearly all actives have a fitted effect of over 55% in size). The essentials:
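AP-1-bla ME-180 cells in Opti-MEM with 0.5% dialyzed FBS, compound exposure 5 h at 37 C in 15-point titration. Viability read in the same wells as ATP content by CellTiter-Glo luminescence, normalised to tetra-n-octylammonium bromide and DMSO controls.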

Test [10] can be described thus: qHTS assay to identify small molecule agonists of the AP-1 signaling pathway (AID 1159526; calls by dose curve).
Test [11] has as its target Retinoic acid receptor RXR-alpha (Homo sapiens) (UniProt P19793). Nature of the test: qHTS assay to identify small molecule agonists of the RXR signaling pathway (AID 1159527; calls by dose curve; also: nearly all actives have a fitted effect of over 35% in size). The essentials: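 Compounds in DMSO were added to RXR-alpha-UAS-bla HEK 293T cells kept in 2% charcoal-stripped serum, and incubated 16 hr at 37 C with 5% CO2. Reporter signal came from a 2 hr B/G FRET substrate step.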

Test [12] is described as follows: qHTS assay to identify small molecule agonists of the RXR signaling pathway - cell viability counter screen (AID 1159529). Summed up:
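Counter screen: CellTiter-Glo luminescence. Cells: RXR-alpha-UAS-bla HEK 293T. Medium: 2% charcoal-stripped FBS. Treatment: 16 h, 37 C. Reagent incubation: 30 min, RT.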

Test [13] is described as follows: qHTS assay to identify small molecule antagonists of the retinoid acid receptor (RAR) signaling pathway - cell viability counter screen (AID 1159551). Also: nearly all actives have a fitted effect of over 35% in size. Summed up:
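C3RL4 RARE-luciferase cells, 1,000/well, incubated overnight, then dosed with compound plus 1 uM retinol (final). After 6 hr at 37 C, viability read by CellTiter-Glo ATP luminescence following 30 min at room temperature.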

A short description of test [14]: qHTS assay to identify small molecule agonists of the retinoic acid receptor (RAR) signaling pathway (AID 1159553). Also: potency is read from the fitted curve at half-maximal effect. Summed up:
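C3RL4 RARE-luciferase cells were seeded at 1,000/well and grown overnight at 37 C, then exposed to compounds for 6 hr at 37 C, 5% CO2. Luciferase reagent was added and luminescence was read after 30 min at room temperature.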

A short description of test [15]: qHTS assay to identify small molecule antagonists of the estrogen related receptor (ERR) signaling pathway - cell viability counter screen (AID 1224818). Also: series mostly up to about 46 µM. Summed up:
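ERR cells, 2,000 per well, compound added after 6 h and incubated 17.5 h at 37 C. Viability read by CellTiter-Fluor fluorescence after a further 30 min at 37 C.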

A short description of test [16]: qHTS assay to identify small molecule antagonists of the estrogen related receptor (ERR) signaling pathway (AID 1224819). The essentials:
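ERR reporter cell line (NTP) plated at 2,000 cells/well, settled 6 h at 37C/5% CO2, then exposed to LOPAC compounds for 18 h at 37C. One-Glo luciferase luminescence read after 30 min at room temperature.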

A short description of test [17]: qHTS assay to identify small molecule agonists of the estrogen related receptor (ERR) signaling pathway (AID 1224820). Summed up:
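Cells: ERR line from NTP, 2,000/well. Pre-incubation 6 h, 37 C/5% CO2. Compound (DMSO) pin transfer, 18 h 37 C. One-Glo, 30 min RT, luminescence.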

The subject of test [18] is estrogen-related receptor alpha (ERRalpha) with PGC-1alpha coactivator, human. Nature of the test: qHTS assay to identify small molecule antagonists of the estrogen related receptor signaling pathway with the pleiotropic PPARgamma coactivator (PGC) (AID 1224821; calls by dose curve). The essentials: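 Luminescent read-out (One-Glo, 30 min at room temperature) following 18 h treatment of PGC/ERR cells at 37 C with compounds delivered in DMSO. Cells had settled 6 h at 37 C/5% CO2 before dosing.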

Test [19] in a line: qHTS assay to identify small molecule antagonists of the estrogen related receptor signaling pathway with the pleiotropic PPARgamma coactivator (PGC) cell viability counter screen (AID 1224822; also: series mostly up to about 46 µM). The essentials: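 PGC/ERR cells rested 6 h, then compound-treated 17.5 h at 37 C. CellTiter-Fluor added for 30 min at 37 C, viability measured by fluorescence intensity.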
Test [20] in a line: qHTS assay to identify small molecule antagonists of the retinoic acid receptor (RAR) signaling pathway (AID 1159552; also: nearly all actives have a fitted effect of over 50% in size). The essentials:
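Antagonism of retinol-induced RARE reporter activity was measured in C3RL4 cells. Exposure to compounds and 1 uM final retinol lasted 6 hr at 37 C, with luminescence as endpoint.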

Retinoic acid receptor RXR-alpha (Homo sapiens), sequence (P19793 whole entry, looked up): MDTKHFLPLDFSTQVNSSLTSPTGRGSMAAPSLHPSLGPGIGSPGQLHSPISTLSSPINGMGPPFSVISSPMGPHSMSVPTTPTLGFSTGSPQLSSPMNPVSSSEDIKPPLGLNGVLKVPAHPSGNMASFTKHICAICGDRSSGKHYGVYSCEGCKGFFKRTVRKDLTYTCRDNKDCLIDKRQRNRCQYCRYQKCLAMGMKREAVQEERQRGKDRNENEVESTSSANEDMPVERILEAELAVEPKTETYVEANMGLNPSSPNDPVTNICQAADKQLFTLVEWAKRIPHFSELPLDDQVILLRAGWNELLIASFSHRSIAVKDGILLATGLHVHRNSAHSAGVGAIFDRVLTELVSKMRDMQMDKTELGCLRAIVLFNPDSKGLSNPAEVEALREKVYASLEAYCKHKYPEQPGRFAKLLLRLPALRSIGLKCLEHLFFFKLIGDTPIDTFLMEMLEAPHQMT

With `CNCC(O)c1ccc(O)cc1` (stereo unspecified), the Potency entry in test [1], in test [8], in test [10], in [11] and in test [14] was “inactive” throughout. In addition, the result in [2], in [3], in test [4], in [5], in [6] and in test [7] was inactive. Also, the call in test [9], in test [12], in test [13], in test [15], in test [16] and in test [17] was inactive. Further, the outcome in test [18] and in test [19] was inactive.
Take `O=C/C=C/c1ccccc1`: the Potency entry in test [1], in test [8], in test [10] and in test [11] was “inactive” each time. Besides, the call in test [2], in test [3], in [4], in test [5], in test [6] and in [7] was inactive. Further, the result in [9], in test [12] and in [13] was inactive. Also, in test [14], the Potency result was “inactive and 34.4 µM (active)”.
Take `COS(=O)(=O)OC`: the Potency result in [1], in [8], in [10], in test [11], in test [20] and in test [14] was “inactive” each time. Moreover, the call in test [2], in test [3], in test [4], in test [5], in [6] and in test [7] was inactive. Also, the molecule was classed as inactive in test [9], in [12] and in test [13].
On to `O=[N+]([O-])c1cc([As](=O)(O)O)ccc1O`, for which the Potency result in test [1], in [8], in [10], in test [11], in test [20] and in [14] was “inactive” in each case. Also, the molecule was called inactive in test [2], in test [3], in test [4], in [5], in test [6] and in test [7]. The outcome in test [9], in [12] and in test [13] was inactive.
In the case of `N#Cc1cccc(C#N)c1`, the Potency entry in [1], in test [8], in [10], in test [11] and in test [14] was “inactive” each time. The molecule was classed as inactive in test [2], in test [3], in [4], in [5], in test [6] and in test [7]. In addition, the molecule was classed as inactive in [9], in test [12] and in test [13].
Regarding `O=C(O)C1C(C(=O)O)C2(Cl)C(Cl)=C(Cl)C1(Cl)C2(Cl)Cl` (stereo unspecified), the Potency entry in test [1], in [8], in [10] and in [11] was “inactive” each time. Also, the call in test [2], in test [3], in test [4], in test [5], in [6] and in test [7] was inactive. The result in test [9], in [12] and in [13] was inactive.
On to `NNc1ccccc1`, for which the Potency result in [1], in test [8], in test [10] and in test [11] was “inactive” throughout. For the same molecule, the call in test [2], in test [3], in [4], in test [5], in [6] and in test [7] was inactive. In addition, the molecule was classed as inactive in test [9], in test [12] and in test [13].
For `Cl/C=C/Cl`, the Potency entry in test [1], in test [8], in test [10], in [11] and in test [14] was “inactive” in each case. In addition, the molecule was called inactive in [2], in [3], in test [4], in test [5], in test [6] and in test [7]. The result in [9], in test [12] and in [13] was inactive.
Consider `Cc1cccc(C)c1N`, for which the Potency result in test [1], in [8], in [10], in test [11], in test [20] and in test [14] was “inactive” in each case. The molecule was classed as inactive in test [2], in [3], in test [4], in test [5], in [6] and in [7]. Moreover, the molecule was called inactive in test [9] and in test [13].
